Laboratory results reported in PubChem BioAssay (NCI).
This is part of a sample that, as a whole, favours compounds with a hit. Of some 83,000 tested, about 20% had one in any assay.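 Activity criterion: percent growth below 10, measured after cells in 96-well plates were exposed to a single compound concentration for 48 hours.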 Unmarked numbers belong to inactive results. Active and inactive are the calls of the source.

What follows are compounds tested on HL-60(TB) leukemia (assay: NCI-60 one-dose screen, 48 h (100 = growth as untreated, 0 = no growth, -100 = all killed)). Settings: 10 µM unless noted.
In the case of C=C1CCC2C3(C)COC(c4ccc(NC(C)=O)cc4)OC3CCC2(C)C1C/C=C1/C(=O)OCC1O (centres undefined), the growth is reported as 32.8%. In the case of COc1ccc(/C=C/c2c(C(=O)/C=C/c3ccc(C(F)(F)F)cc3)c(C)nc3ccccc23)cc1, the growth is reported as -21.7% (active). For COc1ccc(-c2ncc(-c3ccccc3)[nH]2)cc1OC, the growth was -30.2% (active). Compound COc1nc2c(cc1S(=O)(=O)c1ccccc1)CCc1c-2cnn1-c1ccc(Cl)cc1 has a growth of 90.5%. For C#C[C@@]1(O)[C@@H](CO)O[C@@H](n2cc(Br)c3c(Cl)ccnc32)[C@@H]1O, the growth was -46.5% (active). Work on O=[N+]([O-])c1ccc(S(=O)(=O)N2CCN(c3ccnc4cc(Cl)ccc34)CC2)c([N+](=O)[O-])c1 yielded a growth of 75.7%. In the case of CCOC(=O)c1c(C)oc2ncnc(Nc3ccc(C(=O)NCCc4ccccc4)cc3)c12, the growth is reported as 87.7%. With Brc1ccc(-c2[nH]ncc2-c2c[nH]c3ccccc23)cc1 the growth was 80.7%. With C1CCC(N2CN3c4nonc4N4CN(C5CCCCC5)CN5c6nonc6N(C2)C3C45)CC1 (centres undefined) the growth was 100%. Work on COc1cc(C2=NN(C=O)C(c3cccc(Nc4ccnc5cc(Cl)ccc45)c3)C2)cc(OC)c1OC (centres undefined) yielded a growth of 75.4%. C1CCc2onc(-c3noc4c3CCCCC4)c2CC1 gave a growth of 102%. CCOC(=O)c1ccc2n1CCCc1cnc(NC(C)=O)nc1-2 was tested, and the growth was 109%. CN(C)Cc1ccc(C(=O)Nc2ccc3ncnc(Nc4ccc(Oc5cccc(F)c5)c(Cl)c4)c3c2)cc1 was tested, and the growth was -41.7% (active). Work on CC(C)=CCC[C@@H](C)[C@H]1CC[C@@]2(C)C3=C(CC[C@]12C)[C@@]1(C)CC[C@H](O)C(C)(C)[C@@H]1CC3 yielded a growth of 105%.
